Hits are enriched below; roughly 11% of the tested compounds scored in any of these assays.
AmpC inh no detg: inhibitors of E. coli AmpC beta-lactamase without detergent; AmpC nitrocefin hydrolysis, absorbance 480 nm, 0.0001% Triton; Potency, µM (top dose mostly 57.1 µM), for the others: at the highest dose activity change, negative = inhibition, hits mostly inhibitors; P00811; 330,000 compounds, 0.52% hits;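 further: plate controls were no compound for no effect and no enzyme for full effect; nearly all actives have a fitted effect of over 20% in size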
Target sequence (P00811 whole entry, looked up): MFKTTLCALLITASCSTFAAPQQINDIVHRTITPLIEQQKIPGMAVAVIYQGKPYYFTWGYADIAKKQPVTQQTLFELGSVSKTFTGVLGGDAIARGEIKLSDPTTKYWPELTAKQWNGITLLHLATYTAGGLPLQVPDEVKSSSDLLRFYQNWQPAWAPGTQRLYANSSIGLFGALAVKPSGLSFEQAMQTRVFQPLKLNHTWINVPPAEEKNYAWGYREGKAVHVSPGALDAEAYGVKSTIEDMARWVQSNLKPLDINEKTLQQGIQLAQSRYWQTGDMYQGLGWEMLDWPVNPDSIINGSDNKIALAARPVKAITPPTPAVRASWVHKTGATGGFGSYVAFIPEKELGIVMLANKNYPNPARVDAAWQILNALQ
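20 mM phosphate pH 7.0 + 0.01% (detergent screen) or 0.0001% Triton X-100; 5.3 nM AmpC reagent; cpd preinc 15 min RT; nitrocefin (800 uM stock) to start; A480 q20 s × 4 min; Activity was normalised to no-enzyme and no-compound control wells.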
AMA1-RON2 inh: inhibitors of Plasmodium falciparum AMA1-RON2 interaction. Potency, µM (top dose mostly 58.2 µM), for inactives: at the highest dose activity change, negative = inhibition, usual class: inhibitors. 360,000 compounds, 0.2% hits. AlphaScreen AMA1-biotinylated RON2 peptide binding;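 further: 0% = vehicle wells and -100% = peptide control; nearly all actives have a fitted effect of over 45% in size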
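AMA1 (3D7) with his tag at 25 nM final met compounds first, then biotinylated RON2 peptide at 25 nM; detection used donor plus acceptor beads, 10 µg/mL apiece, read by AlphaScreen after 30 min at room temperature.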
Pf growth 96h: P. falciparum growth inhibition at 96 hours; AID 504834; Potency, µM (highest dose often 28.7 µM), for inactives: top-dose activity change, negative = inhibition, hits mostly inhibitors; P. falciparum luciferase reporter growth, 96 h; 320,000 compounds, 6.9% hits
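P. falciparum expressing integrated firefly luciferase grown in erythrocytes (2% hematocrit, 0.05% parasitemia final) with compounds for 96 hours at 37 C, 5% CO2. Growth inhibition read as loss of luminescence after adding luciferase detection reagent.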
AmpC inh detg: AmpC beta-lactamase inhibition with detergent present. Potency, µM (doses to about 114 µM), inactives show at the highest dose activity change, negative = inhibition, hits mostly inhibitors. 370,000 compounds, 0.041% hits. AID 485294. P00811. AmpC hydrolysis of nitrocefin, absorbance 480 nm, 0.01% Triton;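 further: 0% = no-compound wells and -100% = no-enzyme wells; nearly all actives have a fitted effect of over 25% in size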
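20 mM phosphate pH 7.0 + 0.01% (detergent screen) or 0.0001% Triton X-100; 5.3 nM AmpC reagent; cpd preinc 15 min RT; nitrocefin (800 uM stock) to start; A480 q20 s × 4 min; Activity was normalised to no-enzyme and no-compound control wells.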
HCV inhibitor: blocks hepatitis C virus; Huh7.5.1 HCVcc-Cre infection, luciferase reporter, 44 h; Potency, µM (top dose mostly 41.8 µM), without a hit: at the top dose activity change, negative = inhibition, usual class: inhibitors; 340,000 compounds, 3.4% hits
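A cell-based infection assay in which seeded cells (1,000 per well) receive test compound after 4 h, are inoculated with HCVcc-Cre at approximately 0.5 moi, and are incubated 44 h before luminescence detection.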
Pf growth 48h: inhibits P. falciparum growth in the first generation, 48 h; P. falciparum luciferase growth in erythrocytes, 48 h; Potency, µM (titrated, usually from 28.7 µM), inactives show at the top dose activity change, negative = inhibition, usual class: inhibitors; 310,000 compounds, 5.9% hits
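Luminescence readout; reporter = integrated firefly luciferase in P. falciparum. RBC culture at 2% hematocrit, 0.1% parasitemia final, 37 C/5% CO2; decreased signal taken as growth inhibition.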
An asterisk follows results filed as active; ? = inconclusive; · = no result shown; [ ] = dose if it differs, or a comment. The call rests on the fitted dose curve; in most records, active means well fitted curve in the direction sought with a large enough effect; inconclusive means small, poorly fitted or top-dose-only effect, or another doubt; inactive means no such curve, though single readings can be large; an effect the other way counts as inactive or inconclusive. Unless noted, on the % scale 0 is the no-effect control and ±100 the full control effect; potency means the concentration at half of the fitted maximal effect.

SMILES	AmpC inh no detg	AMA1-RON2 inh	Pf growth 96h	AmpC inh detg	HCV inhibitor	Pf growth 48h
CCN1C(=O)[C@H]2[C@@H](c3ccc(-c4cccc(Cl)c4)cc3)N[C@@](C)(C(=O)OC)[C@H]2C1=O	164.1%	-9.1%	?	-3.8%	5.5%	13.1µM*
Cc1ccc(-c2csc3nc[nH]c(=S)c23)cc1C	-35.4%	57.3%	10.4µM*	-8.6%	?	?
Cc1cc(N2CCCCC2)n2ncc(-c3ccc(Cl)cc3)c2n1	-2.5%	174.6%	140.2%	?	-31.3%	·
CCN(C(=O)c1cc2c(s1)-c1ccccc1OC2)c1cc(OC)ccc1OC	9.2%	-18.6%	11.7µM*	?	12.6µM*	?
CCOC(=O)Cc1csc(N/N=C\c2ccc(N(C)C)cc2)n1	-17.8%	33.2%	9.28µM*	3.8%	-10.6%	7.38µM*
Cc1ccc(Cl)cc1NC(=O)C1CCCN(S(C)(=O)=O)C1 (stereo not drawn)	-1.8%	-4.7%	10.4µM*	-0.9%	6.8%	12.8%
COc1ccccc1CNC(=O)C1CCN(c2nn3c(=O)cc(C)nc3s2)CC1	·	·	·	-6.2%	·	·
CC(C)(C)OC(=O)N1CCC(c2c(C(=O)NCCN3CCC(Cc4ccccc4)CC3)cnn2-c2cccc(Cl)c2)CC1	·	·	·	28.6%	·	·
c1ccc(C(c2ccccc2)c2noc(CN3CCC(c4ccncc4)CC3)n2)cc1	154.7%	0.0%	?	6.1%	-0.1%	10.4µM*
COc1ccc(-n2c(-c3ccccc3)nnc2-c2ccc(Cl)cc2)cc1	-8.7%	0.0%	-24.1%	?	15.9%	12.9%
COc1ccc(-c2nnc(NC(=O)c3ccc(S(=O)(=O)N4COCC4(C)C)cc3)o2)cc1	-32.5%	76.6%	-4.6%	-13.4%	?	11.7µM*
Cc1ccc(OC(C)C(=O)N2CCc3ccccc32)cc1 (stereo not drawn)	-24.6%	-7.2%	·	1.5%	1.6%	2.94µM*
Cc1ccc(C(C)C)c(OCC(=O)NC(=S)Nc2ccccc2N2CCOCC2)c1	-10.0%	12.8%	-40.5%	5.9%	·	41.1%
CCC1=C(OC(=O)N(CC)CC)N2C(=O)OC(=NCCc3c[nH]c4ccccc34)[C@]2(C)[C@H]2C1=CC[C@H]1C(=O)NC(=O)[C@H]12	13.2%	-6.0%	?	-7.4%	14.9%	11.7µM*
COCCNC(=S)N(CCc1c(C)[nH]c2ccc(F)cc12)Cc1ccc(C)cc1	10.9%	-13.4%	-0.2%	1.8%	14.1µM*	?
O=C(O)c1cccc(-c2ccc3c(c2)OCO3)c1	-29.7%	6.5%	3.7µM*	1.2%	15.4%	6.6%
Cn1nc(-c2ccccc2F)c2cc(C(=O)NCc3ccccc3Cl)sc21	·	·	·	-9.6%	·	·
COc1ccc(CCNC(=O)/C=C/c2ccc(S(=O)(=O)N3CCOCC3)cc2)cc1	-9.3%	1.0%	?	-0.2%	-5.3%	-17.0%
N#Cc1cc2ccncc2c2ccccc12	·	-0.8%	·	·	·	·
COc1cc2c(cc1OC)CN(C(=O)c1cccc(S(=O)(=O)N3CCc4ccccc43)c1)CC2	161.6%	-5.3%[11.6 µM]	11.7µM*	3.0%	?	10.4µM*
CC1CCN(CCCCOc2ccccc2Br)CC1	-3.4%	10.5%	?	-1.0%	?	?
C=CCNC(=O)c1ccc(CN2CCC(Cc3ccccc3)CC2)cc1	-26.7%	5.3%	-15.3%	2.6%	-15.7%	10.4µM*
C[C@@]12C(=O)Nc3ccc(F)cc3C(=O)N1[C@H]1c3ccccc3OC[C@@H]1[C@@H]2c1ccccc1	-17.0%	9.9%	·	·	-10.3%	·
COc1ccc(CNC(=O)C(c2ccncc2)N(C(=O)Cc2cccs2)c2ccc(C)cc2)cc1 (stereo not drawn)	75.9%	-2.8%	?	-1.2%	-0.2%	?
O=C(CSc1nnc(CNC(=O)c2ccco2)o1)Nc1ccccc1	-21.0%	-3.4%	26.0%	4.4%	12.4%	12.6%
O=C(Nc1ccccc1)Nc1sccc1-c1nc2ccccc2s1	14.1µM*	20.2%	?	7.6%	-21.5%	?
COc1ccc(C)cc1NC(=O)N1CCN(c2nnc(C)c3c(C)n(-c4ccccc4)nc23)CC1	·	·	·	8.9%	·	·
COc1ccc(C2Oc3ccccc3C3=C2C(c2cccs2)n2ncnc2N3)cc1 (stereo not drawn)	7.5%	8.2%	·	4.3%	?	8.28µM*
CCOc1ccc(/C=C/c2nc(C#N)c(NCc3ccc(OC)cc3)o2)cc1	·	·	·	21.5%	·	·
